Source: PubChem BioAssay (National Center for Advancing Translational Sciences (NCATS))
In the library only some 6.1% were active in any assay of this set; here they are far more common.
VP16 counter: counter-screen for ROR gamma inhibitors: Gal4-VP16 reporter; AID 2546; Potency, µM (top dose mostly 53.6 µM), most hits filed as inhibitors; 3.5% of 310,000 active; Drosophila S2 Gal4-VP16 UAS-luciferase, luminescence, 20 h;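 note: Gal4-VP16 expression switched on by copper sulfate through the metallothionein promoter; nearly all actives have a fitted effect of over 50% in size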
HepG2 tox: counter-screen for TGF-b inhibitors: cytotoxicity in HepG2 cells. HepG2 CAGA-GFP viability, ATP luminescence, 18 h. 0.76% of 410,000 active. Potency, µM (doses to about 46.1 µM), actives largely listed as cytotoxic. AID 588856
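CellTiter-Glo luminescence gave cytotoxicity after 18 hours at 37 degrees C. The cells were HepG2 CAGA-GFP in 1% FBS DMEM, stimulated with 500 pg/mL TGF-beta after compound addition. %Activity was normalised to no-cell wells (complete cell-killing) and DMSO (no toxicity), and curves were fitted and classified.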
RORgamma inh: inhibitors of mouse ROR gamma transcriptional activity | Drosophila S2 Gal4-RORgamma UAS-luciferase reporter, 20 h | 5.4% of 310,000 active | Potency, µM (series often up to 53.6 µM), most hits filed as inhibitors | P51450; note: nearly all actives have a fitted effect of over 60% in size
Target sequence (P51450 whole entry, looked up, the tested form may be a part): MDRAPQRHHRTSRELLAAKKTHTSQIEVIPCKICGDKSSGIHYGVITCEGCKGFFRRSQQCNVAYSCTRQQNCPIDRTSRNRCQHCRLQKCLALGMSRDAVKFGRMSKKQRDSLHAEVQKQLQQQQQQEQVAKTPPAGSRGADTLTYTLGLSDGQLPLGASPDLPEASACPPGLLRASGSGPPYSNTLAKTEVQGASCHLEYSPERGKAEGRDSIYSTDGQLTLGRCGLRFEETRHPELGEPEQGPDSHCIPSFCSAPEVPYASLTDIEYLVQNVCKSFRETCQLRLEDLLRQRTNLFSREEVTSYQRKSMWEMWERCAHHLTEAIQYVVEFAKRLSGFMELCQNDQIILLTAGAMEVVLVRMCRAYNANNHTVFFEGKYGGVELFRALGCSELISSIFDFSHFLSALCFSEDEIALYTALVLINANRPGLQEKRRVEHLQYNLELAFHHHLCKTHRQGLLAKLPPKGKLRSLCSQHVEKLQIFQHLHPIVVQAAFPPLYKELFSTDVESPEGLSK
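Compounds are pin-transferred onto Drosophila Schneider cells expressing a copper-inducible Gal4–ROR gamma transactivation domain fusion. After 1 hr, copper sulfate is added to 700 uM final; luciferase is read 20 hr later.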
S2 tox: viability counter-screen for ATXN expression inhibitors; Potency, µM (series often up to 56.7 µM), actives largely listed as cytotoxic; S2 cells (HEK-293 line with an ATXN2-luciferase reporter) viability, CellTiter-Fluor protease fluorescence, 24 h; 0.49% of 400,000 active; note: nearly all actives have a fitted effect of over 40% in size
TGFb SMAD3 inh: blocks TGF-b signaling. HepG2 CAGA-GFP TGF-b/SMAD3 reporter, GFP fluorescence, 18 h; TGF-beta stimulated, 500 pg/mL final. Potency, µM (highest dose often 46.1 µM), actives largely listed as inhibitors. 1.2% of 410,000 active. AID 588855; note: nearly all actives have a fitted effect of over 65% in size
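HEPG2 CAGA-GFP cells (1000/well, DMEM with 1% FBS) were pre-incubated 2 h at 37 degrees C, given compound by pin tool, then stimulated with TGF-beta at 500 pg/mL final for 18 h before per-cell GFP fluorescence imaging.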
ATXN2 expr inh: reduces ATXN2 reporter expression in HEK-293 cells; HEK-293 ATXN2-luciferase reporter, luminescence, 24 h; Potency, µM (series often up to 57 µM), hits mostly inhibitors; 0.72% of 360,000 active; AID 1745845; note: nearly all actives have a fitted effect of over 55% in size
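ATXN2-luciferase reporter cells (luciferase flanked by upstream and downstream ATXN2 gene portions) were treated 24 h at 37 °C with compounds at up to 57 uM. SteadyGlo luminescence gave expression; GF-AFC fluorescence gave viability.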
Numbers stand for hits; - = inactive; ? = inconclusive; . = no result shown; [ ] = dose if it differs, or a comment. Calls come from the whole dose curve; as a rule, active = well fitted curve in the direction sought with a large enough effect; inconclusive = small, poorly fitted or top-dose-only effect, or another doubt; inactive = no such curve, though single readings can be large; an effect the other way counts as inactive or inconclusive.

SMILES | VP16 counter | HepG2 tox | RORgamma inh | S2 tox | TGFb SMAD3 inh | ATXN2 expr inh
Clc1ccc(C2(Cn3cncn3)OCCO2)c(Cl)c1 | - | . | - | . | . | .
Nc1cccc2ccccc12 | - | . | - | . | . | .
CC1(C)C(=O)C=C[C@@]2(C)C1=C(O)C(=O)[C@@]1(C)C2CC[C@@]2(C)C(c3ccoc3)C[C@H]3O[C@@]321 (some centres undefined) | 10µM | . | 8.9µM | . | . | .
COc1ccc(C2=C(C(C)=O)Sc3nnc(-c4ccc(C)cc4)n3N2C(C)=O)cc1OC | . | - | . | . | ? | .
COc1cc(CC(C)N)cc2c1OCO2 (centres undefined) | . | . | . | - | . | -
C[n+]1c2ccccc2nc2ccc(NCCO)cc21 | - | - | - | 13µM | - | -
C=C(C)C(=O)OCC1CO1 (centres undefined) | - | . | - | . | . | .
CCC(=Nc1ccc(OC)cc1OC)c1c(O)n(C2CCCCC2)c(=O)[nH]c1=O | 6.3µM | - | ? | - | ? | ?
Cc1cccc(N2C(=O)NC(=O)/C(=C/c3ccc([N+](=O)[O-])o3)C2=O)c1 | ? | - | - | - | - | -
O=[N+]([O-])c1ccccc1-c1ccccc1 | - | . | - | . | . | .
Cc1ccccc1C(=O)Nc1cc(-c2ccc(Cl)cc2)nn1-c1ccccc1 | . | - | . | ? | - | -
O=C(N/N=C/c1c(O)n(-c2ccccc2)c(=S)[nH]c1=O)c1ccccc1 | - | - | 7.9µM | - | - | -
O=C(COc1ccc(Cl)cc1)N(c1ccc(Cl)cc1)C1CN2CCC1CC2 (centres undefined) | - | - | - | ? | 14µM | -
CCOC(=O)c1c(-n2c(C)cc(/C=C3\C(=O)NC(=O)N(C)C3=O)c2C)sc2c1CCCC2 | - | - | - | - | - | -
ClCc1ccccn1 | - | . | - | . | . | .
O=c1[nH]c2ccccc2n1C1CCNCC1 | . | . | . | - | . | -
O=C(NCC1=C(c2cccc3ccccc23)C[C@@H]2CC[C@H]1N2Cc1ccco1)c1ccc([N+](=O)[O-])cc1 | . | - | . | 14µM | ? | ?
O=C(N/N=C/c1c(O)n(Cc2ccc(F)cc2)c(=O)[nH]c1=O)c1ccccc1 | - | - | 13µM | - | ? | -
Cc1ccc(OCCn2cccc2/C=C2/C(=O)NC(=O)N(Cc3ccco3)C2=O)cc1 | ? | - | - | - | - | -
Cc1cccc(N2C(=O)NC(=O)/C(=C\C=C\c3ccco3)C2=O)c1 | ? | - | - | ? | 8.9µM | ?
COC(=O)[C@]1(C)CC[C@@]2(C)CC[C@@]3(C)C4=CC=C5C(=CC(=O)C(O)=C5C)[C@@]4(C)CC[C@@]3(C)C2C1 (some centres undefined) | 3.5µM | . | 4µM | . | . | .
CCN(CC)C(=O)N[C@@H]1C=C2c3cccc4[nH]cc(c34)C[C@@H]2N(C)C1 | . | . | . | - | . | -
Cc1cc(O)c2c3c(c(=O)oc2c1)CCC(C)C3 (centres undefined) | 20µM | - | ? | - | ? | -
O=C(N/N=C/c1c(O)n(CCC2=CCCCC2)c(=O)[nH]c1=O)c1ccccc1 | ? | - | 11µM | - | - | -
O=c1[nH]c(=S)n(CCC2=CCCCC2)c(O)c1C=NCc1cccnc1 | - | . | - | . | . | .
SMILES | VP16 counter | HepG2 tox | RORgamma inh | S2 tox | TGFb SMAD3 inh | ATXN2 expr inh
CNc1ccc2nc3ccccc3[n+](C)c2c1 | - | - | - | 10µM | - | .
O=c1c2ccccc2[se]n1-c1ccccc1 | 11µM | - | 10µM | ? | ? | ?
O=c1[nH]c(O)c(N=Nc2cc([N+](=O)[O-])ccc2O)c(=O)[nH]1 | - | - | - | 9.5µM | - | -
CC(=O)Nc1ccc(OC(=O)N2CCN(/[N+]([O-])=N/Oc3ccc([N+](=O)[O-])cc3[N+](=O)[O-])CC2)cc1 | . | - | . | . | ? | .
CC1CCC(C(C)C)C(OC(=O)Cn2c(COc3ccccc3)[n+](C)c3ccccc32)C1 (centres undefined) | - | 20µM | - | 25µM | 13µM | ?
COc1cccc(-n2nc(C(=O)N3CCC4(CC3)OCCO4)c3ccccc3c2=O)c1 | - | - | - | - | - | -
Cc1ccc(NC(=O)c2cc(-c3cc(Cl)ccc3C)n[nH]2)cc1NS(C)(=O)=O | . | - | . | 10µM | - | ?
Cc1ccccc1-n1c(O)c(/C=N/NC(=O)c2ccccc2O)c(=O)[nH]c1=S | - | - | ? | - | - | -
COc1ccc2oc(-c3cccc(NC(=O)c4ccc(C#N)cc4F)c3)nc2c1 | . | - | . | ? | - | -
COc1cccc(CSc2nc(-c3ccccc3OC)nc3c2Cc2c(CO)cnc(C)c2O3)c1 | . | - | . | ? | - | ?
Cc1cc(NC(=O)CCl)no1 | ? | - | 2.5µM | ? | ? | -[11.3 µM]
CC1CCCC(=O)CCC/C=C/c2cc(O)cc(O)c2C(=O)O1 (centres undefined) | - | . | - | . | . | .
O=C(NCCN1CCC2(CC1)C(=O)NCN2c1cccc(F)c1)c1ccc2ccccc2c1 | . | . | . | 32µM | . | 13µM
COc1ccccc1NC(=O)COC(=O)c1cc(C)n(C2CC2)c1C | . | - | . | - | - | -
COc1ccc(OCc2n[nH]c(=S)n2Cc2ccco2)cc1 | ? | - | 5.6µM | - | - | .
COC(=O)[C@H]1[C@H](c2ccccc2)C(=O)[C@@]2(O)c3ccccc3O[C@@]12c1ccccc1 | -[10 µM] | . | -[10 µM] | . | . | .
[Cl-].[Cl-].[Hg+2] | 18µM | . | ? | . | . | .
Cc1ccc(N2C(=O)NC(=O)/C(=C\C=C\c3ccco3)C2=O)cc1 | 5.6µM | - | ? | 7.9µM | ? | 10µM
COc1ccc(-n2nc(C(=O)NCC(=O)N3CCC4(CC3)OCCO4)c3ccccc3c2=O)cc1OC | ? | - | 16µM | - | - | -
COc1cccc(OC)c1CN1CCCC(C(=O)c2cccc(Cl)c2)C1 (centres undefined) | - | - | - | - | ? | -
O=C(CCCCl)c1ccc(F)cc1 | . | . | . | - | . | -
CN(Cc1cccc(-c2ccncc2)c1)C(=O)Oc1ccccc1Cc1ccccc1 | . | . | . | 18µM | . | ?
COc1ccc(NC(=O)c2cn(CCC#N)nc2-c2cccc([N+](=O)[O-])c2)cc1 | - | - | - | ? | - | -
CC[C@]1(O)CC(O[C@@H]2CC(N(C)C)C(O)C(C)O2)c2c(cc3c(c2O)C(=O)c2c(O)ccc(O)c2C3=O)C1C(=O)OC (some centres undefined) | 2.2µM | . | 1.1µM | . | . | .
CCC(=NCc1ccco1)c1c(O)n(C2CCCCC2)c(=O)[nH]c1=O | - | - | ? | - | - | -
OCCNc1c2c(nc3ccccc13)CCCC2 | - | - | - | - | - | -
C[C@]12CC[C@H]3[C@@H](CC[C@@]45O[C@H]4C(O)=C(C#N)C[C@]35C)[C@H]1CC[C@H]2O | . | . | . | - | . | -
NS(=O)(=O)c1ccc(N=Cc2c(O)n(C3CCCCC3)c(=O)n(C3CCCCC3)c2=O)cc1 | - | - | - | . | 16µM | ?
